# According to PubChem BioAssay (Tox21):
# Records with an inconclusive call do not appear. Activity calls are given as the source filed them. Calls come from the whole dose curve; as a rule, active = well fitted inhibition curve with a large enough effect in the repeat runs; inconclusive = weak or mixed curves; inactive = no such curve, though single readings can be large or run the other way. Starred links: 1 amine or outer side, 2 acyl side, 3 side chain; linkers in the order of their positions; H or OH if unused. Positions of bridges follow the written chain, without caps; N, C: chain ends. Non-standard residues stand in square brackets, D forms with d. Residues, ends and D or L forms follow the SMILES beside them. *: point of attachment. X5 = NC1=N[C@@H]([C@H](N[*:1])C(=O)[*:2])C[C@H](O)N1; ΔAla(Z-3-ureido) = NC(=O)N/C=C(\N)C(=O)O; β3hOrn = NCCC[C@H](N)CC(=O)*; Dap = NC[C@H](N)C(=O)O
# Experiment: qHTS assay to identify small molecule antagonists of the thyroid receptor (TR) signaling pathway (AID 743065); note: nearly all actives have a fitted effect of over 55% in size
# Conditions: GH3.TRE-Luc, T3-stimulated luciferase inhibition, 23.5 h; series mostly up to 70.3 µM; activity, negative = inhibition: at the top concentration
# In short: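 GH3.TRE-Luc rat pituitary cells carrying two TR response elements driving luciferase were plated for 4 h, given compound plus 1 nM T3 (final), and incubated 23.5 h at 37 C. ONE-Glo luminescence measured reporter inhibition; CellTiter-Fluor fluorescence tracked cytotoxicity.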
# % is set by controls: 0 for no effect and ±100 for the full control effect; potency is the fitted concentration of half-maximal effect.
SMILES,"activity, negative = inhibition",Potency
CCCN(CC)C(CC)C(=O)Nc1c(C)cccc1C (centres undefined),-1.91% (inactive),–
Cc1ccc(/C(=C\CN2CCCC2)c2cccc(/C=C/C(=O)O)n2)cc1,-10.4% (inactive),–
CN[C@@H]1[C@@H](O)[C@@H](O[C@@H]2[C@@H](O)[C@H](OC3OC(CN)=CCC3N)[C@@H](N)C[C@H]2N)OC[C@]1(C)O (some centres undefined),13.1% [at 32.5 µM] (inactive),–
Cn1cc(NC(=O)c2cc(NC(=O)c3cc(NC=O)cn3C)cn2C)cc1C(=O)NCCC(=N)N,0.365% (inactive),–
CS(=O)(=O)Nc1cc2occ(NC=O)c(=O)c2cc1Oc1ccccc1,2.53% (inactive),–
O=c1[nH]cnc2[nH]cc(CN3CCCCC3)c12,0.0024% (inactive),–
C[C@]12C=CC(=O)C=C1CC[C@@H]1[C@@H]2[C@@H](O)C[C@@]2(C)[C@H]1CC[C@]2(O)C(=O)COC(=O)CCC(=O)O,8.49% (inactive),–
CNC[C@@H]1CC[C@@H](N)[C@@H](O[C@H]2[C@H](O)[C@@H](O[C@H]3OC[C@](C)(O)[C@H](NC)[C@H]3O)[C@H](N)C[C@@H]2N)O1,10.7% (inactive),–
C=C1CC2C3CCC4=CC(=O)C=C[C@]4(C)[C@@]3(F)[C@@H](O)C[C@]2(C)[C@@]1(O)C(=O)COC(C)=O (some centres undefined),1.4% (inactive),–
O=C(NOC[C@H](O)CO)c1ccc(F)c(F)c1Nc1ccc(I)cc1F,-26.1% (inactive),–
NCCC(=O)[N-][C@@H](Cc1cnc[nH]1)C(=O)O.[Zn],3.44% (inactive),–
OCC(O)COc1ccc(Cl)cc1 (centres undefined),0.371% (inactive),–
C[C@H]1C[C@H]2[C@@H]3CCC4=CC(=O)C=C[C@]4(C)[C@@]3(F)[C@@H](O)C[C@]2(C)[C@@]1(O)C(=O)CCl,-32% (inactive),–
CCN(CC)c1ccc(N=Nc2ccc(S(=O)(=O)N(C)C)cc2)c(S(=O)(=O)NCC[n+]2ccccc2)c1,-17.4% (inactive),–
CCC(C)C(C(=O)OCC[N+](C)(CC)CC)c1ccccc1 (centres undefined),-0.815% (inactive),–
Cc1c(O)cc2c(c1C)O[C@](C)(CCC[C@H](C)CCC[C@H](C)CCCC(C)C)CC2,-0.0832% (inactive),–
c1ccc2c(CCC3CCNCC3)c[nH]c2c1,–,21.1 µM (active)
Cc1ccccc1CNc1ncnc2c1ncn2[C@@H]1O[C@H](CO)[C@@H](O)[C@H]1O,9.06% (inactive),–
CC(=O)OCC(=O)[C@@]1(O)[C@H](C)C[C@H]2[C@@H]3C[C@H](F)C4=CC(=O)C=C[C@]4(C)[C@H]3[C@@H](O)C[C@@]21C,-4.5% (inactive),–
CC(C)(C)CC(=O)OCC(=O)[C@@]12OC(C)(C)O[C@@H]1C[C@H]1[C@@H]3CCC4=CC(=O)C=C[C@]4(C)[C@@]3(F)[C@@H](O)C[C@@]12C,25.9% (inactive),–

SMILES,"activity, negative = inhibition",Potency
CC(=O)N[C@@H](CC(=O)N[C@@H](CCC(=O)O)C(=O)O)C(=O)O,18.8% (inactive),–
C=C1c2c(Cl)ccc(O)c2C(O)=C2C(=O)[C@]3(O)C(O)=C(C(N)=O)C(=O)[C@@H](N(C)C)[C@@H]3[C@@H](O)[C@H]12,0.0124% [at 32.5 µM] (inactive),–
CCCCCCCCCCCCCCCC(=O)OC[C@@H](COP(=O)([O-])OCC[N+](C)(C)C)OC(=O)CCCCCCCCCCCCCCC,-0.739% (inactive),–
C[N+](C)(CCCCCC[N+](C)(C)C1c2ccccc2-c2ccccc21)C1c2ccccc2-c2ccccc21,-1.15% (inactive),–
Cc1cc(Nc2ccccc2C(=O)O)ccc1Cl,–,26.6 µM (active)
NCCC[C@H](N)CC(=O)N[C@H]1CNC(=O)[C@H]([C@H]2C[C@H](O)NC(N)=N2)NC(=O)/C(=C/NC(N)=O)NC(=O)[C@H](CO)NC(=O)[C@H](CO)NC1=O (β3hOrn-[Dap]SS[ΔAla(Z-3-ureido)][X5]; lactam 1-C),3.2% (inactive),–
CCCCCCCCCCCCCCCCCC(=O)OCCO,4.65% (inactive),–
CO[C@H]1[C@@H](O)[C@H](N)[C@@H](O[C@H]2O[C@H]([C@H](C)N)CC[C@H]2N)[C@H](O)[C@@H]1N(C)C(=O)CN,3.9% (inactive),–
CCCC(=O)Nc1ncnc2c1ncn2[C@@H]1O[C@@H]2COP(=O)(O)O[C@H]2[C@H]1OC(=O)CCC,12.6% (inactive),–
CN(CCO)CC(O)Cn1cnc2c1c(=O)n(C)c(=O)n2C (centres undefined) (tested in a mixture with another compound),10.4% (inactive),–
CCOC(=O)[C@H](CCc1ccccc1)N[C@H]1CCCN2CCC[C@@H](C(=O)O)N2C1=O,-3.04% (inactive),–
C[C@]12CC[C@@H]3c4ccc(OS(=O)(=O)O)cc4CC[C@H]3[C@@H]1CCC2=O,13.7% (inactive),–
O=C[C@H](O)[C@@H](O)[C@H](O[C@H]1O[C@H](CO)[C@@H](O[C@H]2O[C@H](CO)[C@@H](O)[C@H](O)[C@H]2O)[C@H](O)[C@H]1O)[C@H](O)CO,1.84% (inactive),–
CC(=O)OC[C@H]1O[C@@H](O[C@H]2[C@H](O)[C@@H](OC(=O)c3ccccc3C(=O)O)[C@H](O)O[C@@H]2COC(C)=O)[C@H](O)[C@@H](OC(=O)c2ccccc2C(=O)O)[C@@H]1O,0.0326% (inactive),–
CS(=O)(=O)OCCCNCCCOS(C)(=O)=O,16.3% (inactive),–
CN=C(NC)NCc1ccccc1,7.98% (inactive),–
CC1(C)S[C@@H]2[C@H](NC(=O)C(C(=O)Oc3ccc4c(c3)CCC4)c3ccccc3)C(=O)N2[C@H]1C(=O)O (some centres undefined),-3.06% (inactive),–
CS(=O)(=O)NC(=O)CCC/C=C\C[C@H]1C(=O)C[C@@H](O)[C@@H]1/C=C/[C@H](O)COc1ccccc1,-7.07% (inactive),–
COc1cc(S(C)=O)ccc1-c1nc2ncccc2[nH]1 (centres undefined),0.556% (inactive),–
